MPTP block: inhibitors of mitochondrial permeability transition pore; inhibition, % at 10 µM; isolated mouse mitochondria, Ca2+ swelling absorbance, 30 min; 1.4% of 360,000 active;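 active means inhibition of 50% or more, scaled per plate between neutral and stimulator controls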;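 further: 0% = DMSO wells given calcium and 100% = 1 mM EGTA wells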
Myeloid diff MLP: myeloid differentiation induction; 1% of 360,000 active; ER-HoxA9 myeloid progenitors, lysozyme-GFP differentiation, flow cytometry; calls only at 10 µM;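 active means normalized GFP-positive differentiation at or above the plate's own cutoff, the solvent-only control mean plus 3 SD; inconclusive means no clear call, values can overlap the other calls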;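 further: cells exposed to compound for four days before flow analysis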
GRIN3A LBD mod: modulators (binders) of human NR3A ligand-binding domain | 2.5% of 340,000 active | NR3A LBD differential scanning fluorimetry, Tm shift; 0% = protein alone, 100% = glycine-bound protein | Tm shift relative to glycine control, % at 25 µM | AID 1259313;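 active means melting temperature shift of at least 10% of the positive control shift, at one fixed dose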
rCAG binder: binds r(CAG) RNA repeats; r(CAG) RNA repeat, TO-PRO-1 dye displacement fluorescence; inhibition, % at 3 µM; 1.3% of 370,000 active;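 active means inhibition above the plate cutoff, the mean of all test compounds on that plate plus 3 SD, cut at about 35% in these data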;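 further: 0% = DMSO alone and 100% = 100 µM mitoxantrone as full dye displacement; higher means more dye released from RNA so lower well fluorescence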
FAS TE block: inhibitors of human fatty acid synthase thioesterase domain; recombinant FAS-TE, OMFH fluorogenic substrate, fluorescence endpoint; inhibition, % at 15 µM; 0.67% of 360,000 active; AID 602261;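 active means compounds whose normalised, plate-corrected inhibition of enzyme fluorescence in the single-dose primary screen is 50% or more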;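 further: 0% = DMSO with enzyme and 100% = substrate without enzyme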
MPTP counter: mitochondrial membrane potential, counter-screen. shares compounds with MPTP block. isolated mitochondria, Rhodamine 123 fluorescence. inhibition, % at 10 µM. 78% of 5,000 active; in the data active means inhibition above about 22%;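 further: 0% = DMSO vehicle and 100% = positive control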
MPTP abs DR: MPTP inhibition, dose response swelling confirmation; 58% of 780 active; isolated mitochondria swelling, absorbance; AID 651561; IC50, µM; shares compounds with MPTP block; in the data active means IC50 below about 20 µM
MPTP counter DR: counter-screen for mitochondrial permeability transition pore inhibitors, dose response; shares compounds with MPTP block; isolated mitochondria counterscreen, fluorescence read-out; IC50, µM; 49% of 780 active; in the data active means IC50 below about 80 µM
Numbers without * were called inactive; i = inactive; ? = inconclusive; / = not tested or not shown; + = active, no number. Only some compounds are listed: those with a hit (about 5.7% of all), similar ones and a draw of the others.

SMILES | MPTP block | Myeloid diff MLP | GRIN3A LBD mod | rCAG binder | FAS TE block | MPTP counter | others
O=c1cc(C(F)(F)F)[nH]c2ccc(OC(F)(F)F)cc12 | 64* | i | 1 | 1 | -3 | 85*
Cc1nc2c(-c3ccc(Cl)cc3)c(C)[nH]n2c(=O)c1Cc1ccccc1 | 69* | i | -2 | 10 | 12 | 91*
Cc1ccc(OCC(O)CNCc2ccc(F)cc2)cc1 (stereo not drawn) | 85* | i | -2 | -5 | -2 | -9 | MPTP abs DR=9.2*;MPTP counter DR=>80
Cc1ccc(CNc2nc(Cl)c(C#N)s2)cc1 | 67* | i | -32 | 1 | 5 | 77*
NC(=O)CC(NC(=O)Cc1cccc2ccccc12)c1ccc(NCc2ccc(F)c(F)c2)c([N+](=O)[O-])c1 (stereo not drawn) | -1 | i | -6 | 4 | -1 | /
O=C(O)c1cccc(-c2ccc(/C=N/NC(=O)c3cccnc3)o2)c1 | 0 | i | -2 | 0 | -8 | /
C=CCN1C(=O)c2n[nH]c(COC)c2C1c1ccc(F)cc1 (stereo not drawn) | / | / | / | -1 | / | /
CCOc1ccc(-c2cc(C(=O)NC3CCCCC3)[nH]n2)c(C)c1 | 1 | i | / | 2 | -7 | /
CC(=O)Cc1nsc(NC(=O)c2ccc(-c3ccc(Cl)cc3Cl)o2)n1 | 54* | i | 6 | 6 | 7 | 38*
Cc1cc(C(=O)Nc2ccc(Br)cc2)c2ccccc2n1 | 1 | i | 0 | 3 | -1 | /
Cc1ccc(NC(=O)c2ccccc2O)cc1 | 1 | i | -6 | 2 | -4 | /
Cc1ccc(S(=O)(=O)Nc2ccc3c(c2)OCCO3)cc1 | 1 | i | -2 | 3 | 2 | /
CCc1ccc(C(=O)C(C)OC(=O)C2COc3ccccc3O2)cc1 (stereo not drawn) | 0 | i | 3 | -1 | 14 | /
Cc1noc(-c2ccccc2)c1NC(=O)Nc1ccc(Cl)cc1 | 84* | i | 2 | 4 | 8 | 97*
Cc1ccccc1CNC(=O)C1C2C=CC3(CN(Cc4ccccc4)C(=O)C13)O2 (stereo not drawn) | / | / | / | -1 | / | /
CCCCCCCCCc1nc2sc3c(c2c(=O)n1NC(=O)c1ccccc1[N+](=O)[O-])CC(C)(C)OC3 | 87* | i | 20* | 18 | 35 | 63*
COc1ccc(Cl)cc1C(=O)Nc1ccc(NC(C)=O)cc1 | 0 | i | -13 | 0 | -1 | /
COC(=O)[C@]1(C#N)CC(=O)N(C(C)C)[C@@H]1c1ccccc1 | / | / | / | -1 | / | /
C=CCN1CC(COCCCC)Oc2ccc(Cl)cc2S1(=O)=O (stereo not drawn) | / | / | / | -1 | / | /
N#Cc1ccc(Cn2nnc(-c3ccc(N4CCOCC4)cc3)n2)cc1 | / | / | / | 1 | / | /
O=C(NCC1CCCO1)c1cc2ccccc2cc1O (stereo not drawn) | -1 | i | 1 | 6 | -3 | /
O=C1NN(c2ccccc2)C(=O)/C1=C\c1ccc2c(c1)OCO2 | 0 | i | 4 | 5 | -3 | /
Cc1ccc(NCC(=O)c2ccccc2)cc1Cl | 0 | i | -2 | 2 | -4 | /
CC(=O)c1cccc(NC(=O)NC2CCCCCCC2)c1 | 0 | i | 0 | -6 | 2 | /
CC1CCC(=C(C#N)C(=O)Nc2cccc(Cl)c2)CC1 (stereo not drawn) | 86* | i | -4 | 0 | 15 | 84*
SMILES | MPTP block | Myeloid diff MLP | GRIN3A LBD mod | rCAG binder | FAS TE block | MPTP counter | others
O=C(Nc1ccc(F)c(F)c1)NC1CCCCC1 | 53* | i | -3 | -1 | 4 | 89*
COc1ccc(NCc2nc3ccccc3n2CCOc2ccc(C)cc2)cc1 | 70* | i | -2 | -2 | 27 | 37*
COc1ccc(NS(=O)(=O)c2cccc(NC(=O)c3ccc(S(=O)(=O)N4CCCCCC4)cc3)c2)cc1 | 84* | i | 5 | / | 22 | 86*
Cc1ccc(C(=O)NNC(=S)NC(=O)c2ccc(Cl)cc2)cc1 | 91* | i | -20 | 24 | 0 | 9
CC(=O)c1cccc(OCc2cc(C(=O)N(C)Cc3cnccn3)no2)c1 | 1 | i | -1 | 1 | -2 | /
COc1ccc(NC(=O)c2cc(-c3cc(Cl)ccc3OC)n[nH]2)c(C)c1 | -1 | i | / | 2 | 20 | /
O=C(NCc1ccccn1)Nc1cc(Cl)cc(Cl)c1 | 83* | i | -5 | 4 | 6 | 100*
Cc1ccc2c(c1)c1c(n2CC(O)CNC2CCCCC2)CCCC1 (stereo not drawn) | 80* | i | 0 | 16 | -8 | -20
COc1ccc(CC(=O)OCC(=O)Nc2c(C)n(C)n(-c3ccccc3)c2=O)cc1OC | -1 | i | 0 | 0 | -9 | /
O=C(c1cc(COc2ccc3ncccc3c2)on1)N1CCCC(O)C1 (stereo not drawn) | 2 | i | 0 | -2 | -1 | /
Oc1ccccc1/C=N/NC(=S)NC1CC2CCC1C2 (stereo not drawn) | 54* | i | -9 | 5 | 17 | 67*
CCOC=C1SC(=S)N(c2ccccc2OC)C1=O | -1 | i | / | 3 | -5 | /
COc1ccc(-c2noc(CSc3nc(N)cc(=O)[nH]3)n2)cc1 | 74* | i | 0 | 2 | -6 | 45*
COc1ccc(N2CCc3c(C)nc4c(OC)cc(OC)cc4c32)c(OC)c1 | 64* | i | -1 | 12 | -3 | 72*
CN1\C(=C/C=C/C=C/C=[N+](C)C)C(C)(C)c2ccccc21 | 112* | + | -364 | -337 | -13 | 59*
C#CCOCCOCCOCCNc1nc(N2CCN(C(=O)[C@H](CCCN=C(N)N)n3cc(C(N)[C@H](C)CC)nn3)CC2)nc(N2CCN(C(=O)[C@H](CCCN=C(N)N)n3cc(C(N)[C@@H](C)CC)nn3)CC2)n1 (stereo partly drawn) | -4 | i | 0 | / | -8 | /
CC(=O)Nc1ccccc1OCC(=O)NC(C)c1ccccc1 (stereo not drawn) | 1 | i | -2 | 1 | -9 | /
CCCCNc1c(-c2ccc(Sc3ccc(OC)cc3)cc2)nc2cc(C)ccn12 | 60* | i | -34 | -2 | 24 | 97*
O=c1c(C(c2ccccc2)c2c(O)sc3ccccc3c2=O)c(O)sc2ccccc12 | 68* | i | 5 | 29 | -1 | 71*
